In ChEMBL document CHEMBL1961873, “Compounds: GSK PKIS; Assays: Nanosyn kinase panel” (2012) one finds inhibition data, which are given here for 10 molecules.

Assay [1] concerns the target Sphingosine kinase 1 (Homo sapiens) (UniProt Q9NYA1). As to conditions: at 1 µM.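 Further: mean SPHK1 inhibition value reported from the GSK PKIS kinase panel screen.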
Assay [2] addresses T1, Sphingosine kinase 2 (Homo sapiens) (UniProt Q9NRA0).
T1 sequence (whole entry): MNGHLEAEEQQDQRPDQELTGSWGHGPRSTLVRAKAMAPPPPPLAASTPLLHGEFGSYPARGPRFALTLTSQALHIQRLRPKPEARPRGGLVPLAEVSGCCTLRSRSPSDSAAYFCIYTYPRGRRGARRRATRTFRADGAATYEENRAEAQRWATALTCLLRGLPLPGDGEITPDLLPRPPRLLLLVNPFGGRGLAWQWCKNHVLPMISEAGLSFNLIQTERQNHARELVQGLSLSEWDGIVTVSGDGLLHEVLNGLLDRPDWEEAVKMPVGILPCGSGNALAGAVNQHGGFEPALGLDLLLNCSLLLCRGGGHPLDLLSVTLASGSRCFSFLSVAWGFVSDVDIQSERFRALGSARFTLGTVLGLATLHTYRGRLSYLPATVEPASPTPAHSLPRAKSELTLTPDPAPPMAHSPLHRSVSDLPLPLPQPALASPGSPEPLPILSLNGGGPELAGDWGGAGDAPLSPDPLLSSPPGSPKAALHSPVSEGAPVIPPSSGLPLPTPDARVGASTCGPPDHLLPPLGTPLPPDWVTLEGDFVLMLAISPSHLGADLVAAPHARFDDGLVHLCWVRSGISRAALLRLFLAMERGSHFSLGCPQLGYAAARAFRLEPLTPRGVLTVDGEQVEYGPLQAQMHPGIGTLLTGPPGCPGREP
As to conditions: at 0.1 µM.

Assay [3] has as its target T1, Sphingosine kinase 2 (Homo sapiens). As to conditions: at 1 µM.
In assay [4] the target is Casein kinase II subunit alpha (Homo sapiens) (UniProt P68400). The conditions noted are these: at 0.1 µM.
Assay [5] has the same target. As to conditions: at 1 µM.
Assay [6] addresses T2, Inhibitor of nuclear factor kappa-B kinase subunit alpha (Homo sapiens) (UniProt O15111).
T2 sequence (whole entry): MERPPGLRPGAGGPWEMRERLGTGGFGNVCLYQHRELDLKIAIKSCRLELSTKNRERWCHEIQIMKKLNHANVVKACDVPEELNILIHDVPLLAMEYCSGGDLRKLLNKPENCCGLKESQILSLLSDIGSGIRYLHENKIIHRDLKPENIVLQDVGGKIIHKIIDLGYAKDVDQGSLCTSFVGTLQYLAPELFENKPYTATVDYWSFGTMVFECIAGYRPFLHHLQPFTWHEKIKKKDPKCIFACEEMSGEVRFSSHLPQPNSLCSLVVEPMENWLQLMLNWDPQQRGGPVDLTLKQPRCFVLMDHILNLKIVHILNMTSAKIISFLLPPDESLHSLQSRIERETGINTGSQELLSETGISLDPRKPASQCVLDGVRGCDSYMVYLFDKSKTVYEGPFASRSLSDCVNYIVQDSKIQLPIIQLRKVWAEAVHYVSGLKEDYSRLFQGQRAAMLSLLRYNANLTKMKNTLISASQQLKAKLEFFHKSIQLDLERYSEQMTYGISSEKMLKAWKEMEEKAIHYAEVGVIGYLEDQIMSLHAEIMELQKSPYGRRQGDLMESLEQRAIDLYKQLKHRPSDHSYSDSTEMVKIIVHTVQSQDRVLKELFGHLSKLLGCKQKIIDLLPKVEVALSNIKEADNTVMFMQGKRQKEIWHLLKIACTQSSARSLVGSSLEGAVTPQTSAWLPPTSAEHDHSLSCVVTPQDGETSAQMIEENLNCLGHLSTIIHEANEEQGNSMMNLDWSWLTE
As to conditions: at 0.1 µM.

The target of assay [7] is T2, Inhibitor of nuclear factor kappa-B kinase subunit alpha (Homo sapiens). As to conditions: at 1 µM.
Assay [8] deals with T3, Inhibitor of nuclear factor kappa-B kinase subunit beta (Homo sapiens) (UniProt O14920).
T3 sequence (whole entry): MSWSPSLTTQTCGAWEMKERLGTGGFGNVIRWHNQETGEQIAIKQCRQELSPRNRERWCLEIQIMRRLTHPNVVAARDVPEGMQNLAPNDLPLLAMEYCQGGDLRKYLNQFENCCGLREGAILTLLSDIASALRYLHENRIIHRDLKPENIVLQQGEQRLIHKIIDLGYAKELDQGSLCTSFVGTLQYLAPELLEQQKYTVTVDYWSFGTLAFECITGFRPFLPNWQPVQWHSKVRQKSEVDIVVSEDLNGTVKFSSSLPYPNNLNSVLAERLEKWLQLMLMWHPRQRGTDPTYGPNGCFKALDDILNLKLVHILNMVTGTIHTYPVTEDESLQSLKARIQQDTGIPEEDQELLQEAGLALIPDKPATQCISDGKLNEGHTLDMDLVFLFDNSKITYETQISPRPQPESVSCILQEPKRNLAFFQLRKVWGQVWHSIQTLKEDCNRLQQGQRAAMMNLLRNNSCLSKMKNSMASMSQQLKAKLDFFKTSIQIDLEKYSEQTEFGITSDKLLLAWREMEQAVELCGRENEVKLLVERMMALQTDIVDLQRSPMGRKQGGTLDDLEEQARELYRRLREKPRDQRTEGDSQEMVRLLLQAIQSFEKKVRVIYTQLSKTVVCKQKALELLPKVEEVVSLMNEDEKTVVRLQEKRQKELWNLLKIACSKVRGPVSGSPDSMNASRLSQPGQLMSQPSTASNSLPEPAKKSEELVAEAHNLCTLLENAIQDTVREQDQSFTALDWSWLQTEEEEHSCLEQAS
The conditions noted are these: at 0.1 µM.

In assay [9] the target is T3, Inhibitor of nuclear factor kappa-B kinase subunit beta (Homo sapiens). As to conditions: at 1 µM.
Assay [10] deals with T4, Inhibitor of nuclear factor kappa-B kinase subunit epsilon (Homo sapiens) (UniProt Q14164).
T4 sequence (whole entry): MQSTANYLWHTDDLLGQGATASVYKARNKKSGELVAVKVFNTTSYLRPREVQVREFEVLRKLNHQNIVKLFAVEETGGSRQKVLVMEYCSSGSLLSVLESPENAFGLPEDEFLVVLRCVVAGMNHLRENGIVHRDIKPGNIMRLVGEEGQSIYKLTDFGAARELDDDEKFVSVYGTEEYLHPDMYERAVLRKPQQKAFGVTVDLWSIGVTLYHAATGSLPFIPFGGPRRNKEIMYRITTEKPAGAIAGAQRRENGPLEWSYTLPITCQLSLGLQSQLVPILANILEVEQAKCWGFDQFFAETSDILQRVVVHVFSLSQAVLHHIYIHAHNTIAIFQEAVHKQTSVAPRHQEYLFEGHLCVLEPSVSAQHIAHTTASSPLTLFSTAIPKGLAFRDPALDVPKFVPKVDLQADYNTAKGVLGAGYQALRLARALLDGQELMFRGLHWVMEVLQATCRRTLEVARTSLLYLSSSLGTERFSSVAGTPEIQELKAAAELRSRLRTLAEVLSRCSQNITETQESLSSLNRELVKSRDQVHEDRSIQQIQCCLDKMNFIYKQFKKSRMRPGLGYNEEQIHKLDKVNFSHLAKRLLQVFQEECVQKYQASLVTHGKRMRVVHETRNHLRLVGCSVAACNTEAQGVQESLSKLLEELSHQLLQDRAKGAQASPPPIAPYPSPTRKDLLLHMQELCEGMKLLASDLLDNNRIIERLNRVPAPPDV
As to conditions: at 0.1 µM.

Sequence of Sphingosine kinase 1 (Homo sapiens) (Q9NYA1 whole entry): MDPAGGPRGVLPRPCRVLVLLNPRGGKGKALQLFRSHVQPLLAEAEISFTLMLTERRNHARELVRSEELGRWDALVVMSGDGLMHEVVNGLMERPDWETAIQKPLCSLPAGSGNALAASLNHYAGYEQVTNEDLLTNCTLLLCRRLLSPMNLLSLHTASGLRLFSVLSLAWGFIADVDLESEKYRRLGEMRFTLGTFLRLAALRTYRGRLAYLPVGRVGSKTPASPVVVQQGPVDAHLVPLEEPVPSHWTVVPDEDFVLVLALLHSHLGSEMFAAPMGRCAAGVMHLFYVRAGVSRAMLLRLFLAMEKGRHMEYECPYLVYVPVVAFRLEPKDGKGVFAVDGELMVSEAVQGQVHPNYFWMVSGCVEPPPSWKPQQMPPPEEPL
Sequence of Casein kinase II subunit alpha (Homo sapiens) (P68400 whole entry, looked up): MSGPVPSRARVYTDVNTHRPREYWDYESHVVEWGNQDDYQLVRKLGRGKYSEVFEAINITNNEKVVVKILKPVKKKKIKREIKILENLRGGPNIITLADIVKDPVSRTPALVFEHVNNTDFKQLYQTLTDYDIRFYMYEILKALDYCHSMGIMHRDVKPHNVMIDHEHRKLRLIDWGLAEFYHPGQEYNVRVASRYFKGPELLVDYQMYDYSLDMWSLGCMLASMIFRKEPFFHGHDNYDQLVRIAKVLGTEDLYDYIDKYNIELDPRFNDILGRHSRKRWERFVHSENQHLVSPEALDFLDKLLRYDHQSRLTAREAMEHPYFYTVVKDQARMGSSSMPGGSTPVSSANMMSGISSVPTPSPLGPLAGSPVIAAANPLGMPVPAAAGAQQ

In general, inhibition refers to the drop in the measured response relative to a control, in per cent. For the molecule `C[C@@H](Oc1cc(-n2cnc3ccc(OC[C@@H](O)CO)cc32)sc1C(N)=O)c1ccccc1Cl`, the inhibition is 0.3% in assay [1]; 0% in [2]; 0.27% in [3]; 1.09% in assay [4]; 10.2% in assay [5]; -0.83% in assay [6]. In addition, the inhibition is -3.48% in assay [7], -3.56% in assay [8], -1.92% in [9] and -2.16% in assay [10].

As for `COc1cc(Nc2nccc(-c3cnn4ncccc34)n2)cc(OC)c1`, the inhibition is 0.57% in assay [1]; 0% in assay [2]; 0.21% in assay [3]; 8.84% in assay [4]; 42.7% in assay [5]; 17.4% in assay [6]. In addition, the inhibition in [7] was 71.4%; in assay [8], 5.71%; in assay [9], 24.5%; in [10], 5.75%.

With `CCS(=O)(=O)c1ccc(OC)c(Nc2nccc(N(C)c3ccc4c(C)n[nH]c4c3)n2)c1`, the inhibition is -1.1% in [1]; -0.07% in assay [2]; -0.93% in assay [3]; 13.8% in assay [4]; 7.45% in assay [5]; 12% in [6]. Also, the inhibition in assay [7] is 6.37%; in [8], 8.64%; in assay [9] it was 7.82%; in [10] it was 7.85%.

On to `ON=C1CCc2cc(-c3nc(C4CCNCC4)[nH]c3-c3ccncc3)ccc21`, for which the inhibition is -2.71% in assay [1]; 0.13% in assay [2]; -0.91% in assay [3]; -3.67% in assay [4]; -3.6% in [5]; -9.89% in [6]. In addition, the inhibition in assay [7] was -1.59%; in [8], 6.16%; in [9], 4.62%; in assay [10] it was 1.88%.

Consider `Cc1ccc2c(c1)/C(=N/Nc1ccc(S(N)(=O)=O)cc1)C(=O)N2`, for which the inhibition in assay [1] was 0.07%; in [2], 0.19%; in [3] it was 0.62%; in assay [4] it was -2.8%; in [5] it was -4.47%; in [6] it was 8.72%. Besides, the inhibition is 4.99% in [7], 1.92% in assay [8], 1.12% in [9] and -5.56% in assay [10].

With `COc1cccc(-n2nc(C)c3c(N/N=C(\C)c4ccncc4)ncnc32)c1`, the inhibition in assay [1] came to 2.22%; in [2], 0.03%; in assay [3], 0%; in assay [4], 2.16%; in [5] it was 6.88%; in assay [6], 1.96%. Further, the inhibition was -2.68% in [7], 1.3% in assay [8], 1.94% in assay [9] and -1.8% in assay [10].

As for `FC(F)(F)c1ccc(-c2nn3ncccc3c2-c2ccnc(Nc3ccc4c(c3)OCCO4)n2)cc1`, the inhibition in assay [1] was found to be 0.29%; in assay [2], 3.37%; in assay [3], 4.75%; in [4], 8.02%; in assay [5], 19.8%; in assay [6], 1.17%. Also, the inhibition is 0.75% in assay [7], 0.04% in assay [8], 2.22% in assay [9] and 1.97% in assay [10].

Turning to `CN(C)C(=O)O[C@@H]1CN[C@@H](C#Cc2cc3ncnc(Nc4ccc(OCc5cccc(F)c5)c(Cl)c4)c3s2)C1`, the inhibition in [1] was -1.68%; in assay [2], 0%; in assay [3], 0%; in [4], -1.08%; in assay [5], -1.78%; in [6], 6.13%. Also, the inhibition in assay [7] is -0.14%; in [8], 4.79%; in [9], 2.73%; in assay [10] it was 0.34%.

Turning to `OCc1ccc(-c2nc(-c3ccccn3)c(-c3ccc4c(c3)OCO4)[nH]2)cc1`, the inhibition was -4.68% in [1]; -0.11% in assay [2]; 0.5% in assay [3]; 2.74% in [4]; -0.37% in [5]; 6.97% in assay [6]. Also, the inhibition in assay [7] is 8.08%; in [8], 5.29%; in assay [9], 4.72%; in assay [10] it was 4.91%.

Take `NS(=O)(=O)c1ccc(NC=C2C(=O)Nc3ccc4ncsc4c32)cc1`: the inhibition in [1] was determined as 3.96%; in assay [2], 1.68%; in assay [3], 2.35%; in assay [4] it was 15.7%; in [5] it was 46.4%; in assay [6] it was 13.6%. Also, the inhibition in [7] was determined as 23.5%; in assay [8] it was 10.6%; in assay [9], 19.2%; in assay [10], 19.3%.
